Compound activity deposited in PubChem by Broad Institute.
aSyn 5UTR act – Activators working through SNCA 5'UTR binding (MLPCN); alpha-synuclein 5'UTR reporter, activators screen; activity score, % (tested at 7.5 µM), hits read low; 300,000 tested, 7.1% active; AID 1814; in the data active = activity score below about -60%
Starred values were filed as active, the others as inactive. Only a sample is shown.

For CCOC(=O)C1CCCN(C(=O)c2cc3cc4ccc(OC)cc4nc3o2)C1 (stereo not given) the results were aSyn 5UTR act -100.7*.
CCN(CC)C(=O)c1cc(-c2ccc3c(c2)OCO3)on1 was read as aSyn 5UTR act -132.0*.
Nc1ccc(Nc2nc(-c3cc4ccccc4oc3=O)cs2)cc1 was read as aSyn 5UTR act -199.9*.
`COc1cc(/C=C2\C(=N)N3N=CSC3=NC2=O)ccc1OS(=O)(=O)c1ccccc1[N+](=O)[O-]` gave aSyn 5UTR act -74.9*.
For O=C(N/N=C/c1ccc2cccnc2c1)c1nc2ccccc2c(=O)[nH]1 the results were aSyn 5UTR act -82.6*.
For CCn1c(=NC(=O)c2ccco2)sc2cccc(F)c21 the results were aSyn 5UTR act -125.9*.
`CCOc1cccc(C(=O)NC2=NCCS2)c1` gave aSyn 5UTR act -103.8*.
Screening O=C(Nc1nc2ccc(F)cc2s1)c1ccc(N2CCCC2=O)cc1 returned aSyn 5UTR act -154.9*.
Screening O=C(/C=C/Nc1ccccc1Br)c1ccccn1 returned aSyn 5UTR act 114.3.
For Cc1nc(-c2ccc(Cl)cc2)sc1C1(C)CC(c2cccc(F)c2)=NO1 (stereo not given) the results were aSyn 5UTR act -67.1*.
For Cc1ccccc1NC(=S)c1ccc2ccccc2n1 the results were aSyn 5UTR act -109.8*.
Screening CC(C)(C)C(=O)Nc1ccc(-c2cc3cc(Cl)ccc3o2)cc1 returned aSyn 5UTR act -124.2*.
`N#C/C(=N\Nc1ccccc1)C(=N)N1CCCCCC1` gave aSyn 5UTR act -170.9*.
Screening CC1CCN(C(=O)c2ccc(-c3ccccc3Cl)o2)CC1 returned aSyn 5UTR act -103.6*.
Screening c1ccc(SCc2nc3ccccc3[nH]2)cc1 returned aSyn 5UTR act -133.0*.
For COc1cccc(Nc2nc(-c3sc(C)nc3C)cs2)c1 the results were aSyn 5UTR act -103.2*.
For Cc1ccc(NC(=O)c2ccc3snnc3c2)cc1 the results were aSyn 5UTR act -226.5*.
`CSc1ncc(CN2CCCC(C(=O)c3ccc(C(C)(C)C)cc3)C2)cn1` (stereo not given) gave aSyn 5UTR act -87.7*.
Screening CCc1ccc(NC(=O)Nc2ccc3c(c2)CCC3)cc1 returned aSyn 5UTR act -125.5*.
Screening CC(=O)c1sc(-c2ccccc2)cc1N returned aSyn 5UTR act -63.2*.
Screening Cc1cc(-c2nc(-c3ccc(C(C)(C)C)cc3)no2)no1 returned aSyn 5UTR act -170.5*.
`Cc1ccc(C(=O)N2CCc3ccccc32)o1` gave aSyn 5UTR act -94.5*.
Screening Cc1ccc(O)c(NC(=O)c2noc3c2CCCCC3)c1 returned aSyn 5UTR act -184.4*.
Nn1c(SCc2ccccc2F)nnc1-c1cccnc1 was read as aSyn 5UTR act -176.9*.
Screening Brc1ccccc1OCCCn1cnc2ccccc21 returned aSyn 5UTR act -93.1*.
CCCCOc1ccc(-c2[nH]ncc2C=O)cc1 was read as aSyn 5UTR act -82.5*.
Screening CCCC1=[N+](CC(=O)c2ccccc2)CCn2cccc21 returned aSyn 5UTR act -71.7*.
`O=C(CN1C(=O)C2C3C=CC(C4CC34)C2C1=O)Nc1cnc2ccccc2c1` (stereo not given) gave aSyn 5UTR act -83.2*.
For COc1cccc(C(=O)OCC(=O)c2c[nH]c3ccccc23)c1O the results were aSyn 5UTR act -105.5*.
`Cc1ccc(C(=O)O/N=C(\N)c2ccccc2)c(Cl)c1` gave aSyn 5UTR act 85.1.
For CCc1ccc(Nc2nnc(SCC(=O)Nc3cccc(S(=O)(=O)NC4=NCCCCC4)c3)s2)cc1 the results were aSyn 5UTR act -147.2*.
Cc1ccc2nc(-c3ccc4c(c3)NC(=O)CO4)cn2c1 was read as aSyn 5UTR act -80.0*.
For COC(=O)CNC(=O)C1(C)C=CCN1C(=O)c1ccccc1 (stereo not given) the results were aSyn 5UTR act -73.6*.
For COc1ccc2cnn(-c3ccc(OC(F)(F)F)cc3)c(=O)c2c1OC the results were aSyn 5UTR act -90.1*.
Screening Brc1ccccc1-n1nnc(-c2nccs2)n1 returned aSyn 5UTR act -96.7*.
`Cc1ccc(-c2cc(N)nc(-c3ccccc3)c2)cc1` gave aSyn 5UTR act -86.9*.
O=C(/C=C/c1c(Cl)cccc1Cl)Nc1ccncc1 was read as aSyn 5UTR act -293.1*.
For CN1N=C2c3ccccc3CCC2C1c1ccc(F)cc1 (stereo not given) the results were aSyn 5UTR act -109.6*.
Screening Cc1ccc(-c2csc3nc(-c4ccncc4)[nH]c(=O)c23)cc1 returned aSyn 5UTR act -86.1*.
Screening O=C(Nc1ccc(-c2noc(-c3ccccc3F)n2)cc1)c1cccs1 returned aSyn 5UTR act -76.7*.
For COc1cc(C(=O)Nc2ccc3c(c2)nc(C)n3C)cc(OC)c1OC the results were aSyn 5UTR act -92.3*.
Screening COc1ccc(C(=O)NCCS(=O)(=O)NCCc2ccccc2)cc1 returned aSyn 5UTR act -72.2*.
COc1cc(OC)cc(C(=O)Nc2ccc(Nc3ccccc3)cc2)c1 was read as aSyn 5UTR act -164.7*.
c1ccc(-c2ccc3ccccc3n2)cc1 was read as aSyn 5UTR act -191.4*.
O=C(Nc1cccc(O)c1)c1noc2c1CCCCC2 was read as aSyn 5UTR act 56.9.
N#Cc1ccsc1NC(=O)COC(=O)c1cc2ccccc2cc1O was read as aSyn 5UTR act -178.1*.
For COc1ccc2c(c1OC)C(=O)N(c1nccs1)C2 the results were aSyn 5UTR act -110.8*.
For O=c1c2ccccc2cnn1CCOc1ccccc1 the results were aSyn 5UTR act 72.1.
For Cc1ccc(NC(=O)Nc2ccc3c(c2)nc(C)n3C)cc1C the results were aSyn 5UTR act -126.6*.
Screening Cc1ccccc1-c1nnc(-c2ccccc2C)o1 returned aSyn 5UTR act -145.4*.
NC(=O)c1ccc(NC(=O)c2ccc3c(c2)OCO3)cc1 was read as aSyn 5UTR act -138.6*.
`O=C(c1ccccc1Oc1nnnn1-c1ccccc1)N1CCOCC1` gave aSyn 5UTR act -77.3*.
Screening C#CCSc1nnc(-c2ccc(O)cc2)o1 returned aSyn 5UTR act -137.7*.
`C/C(=N\NC(=O)c1ccccc1)c1ccc(NC(=O)c2cccs2)cc1` gave aSyn 5UTR act -107.7*.
Screening S=C(NCCc1ccccc1)Nc1ccccn1 returned aSyn 5UTR act -140.6*.
O=C1CSC2=NCN(c3ccc4c(c3)OCO4)CN12 was read as aSyn 5UTR act -146.8*.
Screening Cc1cc2cc(CN(Cc3ccco3)S(=O)(=O)c3c(C)ccc4nsnc34)c(=O)[nH]c2cc1C returned aSyn 5UTR act 88.9.
COc1ccc(CC(=O)Nc2cccc(-c3nnc(-c4cccc(C)c4)o3)c2)cc1OC was read as aSyn 5UTR act -187.4*.
`CSc1nnc(NC(=O)c2ccco2)s1` gave aSyn 5UTR act -76.8*.
Cc1ccc(NC(=O)C2CCC(CNc3c(N4CCC(C)CC4)c(=O)c3=O)CC2)cc1F (stereo not given) was read as aSyn 5UTR act 61.2.
Screening Cc1nc(NC(=O)c2ccccc2)sc1Cc1ccc2c(c1)OCO2 returned aSyn 5UTR act -68.7*.
O=C(CSc1ncn[nH]1)Nc1ccc2c(c1)OCCO2 was read as aSyn 5UTR act -61.6*.
CC(=O)c1ccc(NC(=O)Nc2cccc(Cl)c2)cc1 was read as aSyn 5UTR act -82.3*.
For CC(=O)c1ccc(NC(=O)c2cccs2)cc1 the results were aSyn 5UTR act -88.4*.
`COc1cc(C2Nc3ccc4ncccc4c3C3=C2C(=O)CCC3)ccc1O` (stereo not given) gave aSyn 5UTR act -102.3*.
CC(=O)Nc1ccc(N/C=C/C(=O)c2ccco2)cc1 was read as aSyn 5UTR act -323.0*.
Screening Cc1cc(C(=O)N/N=C/c2ccccc2Br)no1 returned aSyn 5UTR act -68.4*.
CC(C)Oc1cccc(C(=O)NC2=NCCS2)c1 was read as aSyn 5UTR act -96.1*.
Screening CCOC(=O)/C(C#N)=C/c1cc(C)n(-c2ccc(C)cc2)c1C returned aSyn 5UTR act -129.8*.
`CC(CCc1ccccc1)NC(=O)C(=O)Nc1ccccc1` (stereo not given) gave aSyn 5UTR act -148.7*.
